Experimental data reported in PMC4336329 (PLoS ONE, 2015).
About 14,000 (4.5%) of roughly 310,000 compounds showed an effect of 50% or more. Effects have a minus sign here. Shown is part of a subset that was picked to be rich in strong results.

Each molecule was assayed against human ether-à-go-go-related gene (hERG) potassium channel (human, UniProt Q12809) (assay: primary screen, population patch clamp on CHO cells stably expressing hERG; higher = less effect of the substance).
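Further: peak tail current of the secondary pulse compared with the same well before compound.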

human ether-à-go-go-related gene (hERG) potassium channel, sequence (Q12809 whole entry, looked up): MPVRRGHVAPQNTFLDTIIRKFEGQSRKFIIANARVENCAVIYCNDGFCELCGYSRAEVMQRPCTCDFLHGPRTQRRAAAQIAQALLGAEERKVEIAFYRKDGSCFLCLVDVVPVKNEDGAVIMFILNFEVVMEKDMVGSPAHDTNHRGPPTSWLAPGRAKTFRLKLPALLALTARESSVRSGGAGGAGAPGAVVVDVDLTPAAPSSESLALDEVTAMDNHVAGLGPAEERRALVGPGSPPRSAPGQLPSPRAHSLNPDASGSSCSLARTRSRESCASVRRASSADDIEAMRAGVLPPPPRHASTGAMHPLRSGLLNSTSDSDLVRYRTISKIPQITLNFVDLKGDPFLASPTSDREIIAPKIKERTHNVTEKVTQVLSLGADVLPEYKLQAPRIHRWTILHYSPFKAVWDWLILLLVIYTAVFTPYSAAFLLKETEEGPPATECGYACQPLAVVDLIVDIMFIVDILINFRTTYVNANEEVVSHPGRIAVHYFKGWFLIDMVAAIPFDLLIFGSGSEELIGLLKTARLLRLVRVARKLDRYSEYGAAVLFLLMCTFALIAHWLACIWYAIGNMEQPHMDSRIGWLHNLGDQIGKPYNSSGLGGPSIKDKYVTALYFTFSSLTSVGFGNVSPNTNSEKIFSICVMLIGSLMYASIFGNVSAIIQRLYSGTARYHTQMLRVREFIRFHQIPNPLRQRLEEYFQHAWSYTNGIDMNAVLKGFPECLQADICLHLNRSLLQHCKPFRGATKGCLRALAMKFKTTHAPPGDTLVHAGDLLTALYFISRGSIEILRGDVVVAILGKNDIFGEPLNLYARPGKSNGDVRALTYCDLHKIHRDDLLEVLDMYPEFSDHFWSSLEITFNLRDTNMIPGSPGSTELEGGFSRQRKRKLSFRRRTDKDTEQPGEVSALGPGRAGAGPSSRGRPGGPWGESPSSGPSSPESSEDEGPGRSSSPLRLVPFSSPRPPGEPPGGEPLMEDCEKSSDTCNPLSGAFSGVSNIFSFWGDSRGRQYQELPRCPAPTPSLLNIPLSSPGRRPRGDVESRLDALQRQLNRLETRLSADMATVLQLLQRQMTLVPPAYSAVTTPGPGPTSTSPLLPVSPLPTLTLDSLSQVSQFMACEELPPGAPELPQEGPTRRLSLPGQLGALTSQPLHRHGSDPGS

Going from `O=C(COC(=O)C1CC(=O)N(Cc2ccccc2)C1)Nc1ccc(Cl)cc1F` (stereo not shown) to `COc1ccc(C)cc1NC(=O)COC(=O)c1ccc2ccccc2n1`, the “hERG current change (%, negative = inhibition) at 10uM” value falls from 48% to 3.24%.

Compared with `C/C(=N\NC(=O)c1nnn(-c2nonc2N)c1CSc1ccc(C)cc1)c1ccco1`, `Brc1cccc(-c2nnc3sc(CNCc4ccco4)cn23)c1` is lower in “hERG current change (%, negative = inhibition) at 10uM” value: -9.04% for the first, -60.3% for the second.

Going from `O=C1c2ccccc2NC(c2ccc(O)cc2)N1Cc1ccco1` (stereo not shown) to `CC(CCc1ccc(O)cc1)N(C)CCc1ccccc1` (stereo not shown), the “hERG current change (%, negative = inhibition) at 10uM” value falls from -24.3% to -62.2%.

First: CCOC(=O)C(C)CC(C)C(=O)N1CCOCCN(C(=O)C(C)CC(C)C(=O)OCC)CCOCC1 (stereo not shown)
Second: CCOC(=O)N1CCN(C(=O)CSc2nnc(-c3ccccc3OC)o2)CC1
The “hERG current change (%, negative = inhibition) at 10uM” value of the first is higher: -9.48% for the first, -12.9% for the second.

Compared with `COc1ccc(CN(Cc2cc3ccc(C)cc3[nH]c2=O)Cc2nnnn2C2CCCC2)cc1`, `COc1ccc(C[C@H]2CN3C(=NC[C@@H]3Cc3ccc(O)cc3)N2CCNC(=O)c2ccc(C)c(Br)c2)cc1` is lower in “hERG current change (%, negative = inhibition) at 10uM” value: -21.4% for the first, -74.3% for the second.

Compared with `CC1(C)Cc2c(c(N3CCOCC3)nc3sc(C(N)=O)c(N)c23)CO1`, `O=C(NCC1CCCO1)c1cc(-c2ccc(Cl)cc2Cl)on1` (stereo not shown) is lower in “hERG current change (%, negative = inhibition) at 10uM” value: -5.66% for the first, -9.68% for the second.

Going from `Nc1nccnc1C(=O)OCC(=O)N1CCN(S(=O)(=O)c2ccc(Cl)cc2)CC1` to `Cc1ccc(S(=O)(=O)N2CCN(c3ccc(C(F)(F)F)cc3[N+](=O)[O-])CC2)cc1`, the “hERG current change (%, negative = inhibition) at 10uM” value falls from -15.4% to -30.8%.

Compared with `CCCNC(=O)CSc1nc2ccccc2c(=O)n1CCC`, `O=C(O)CCCCCNC(=O)CCn1cnc2ccccc2c1=O` is higher in “hERG current change (%, negative = inhibition) at 10uM” value: 3.3% for the first, 5.02% for the second.

Going from `O=C(Nc1ccccc1N1CCCC1)c1ccc(N2CCCC2=O)cc1` to `O=[N+]([O-])c1ccc(N2CCCCCC2)c2ncccc12`, the “hERG current change (%, negative = inhibition) at 10uM” value rises from -22.1% to 5.54%.

First: CC(O)CCc1ccc(O)cc1 (stereo not shown)
Second: COc1ccc(CCC(C)N(C)Cc2ccccc2)cc1 (stereo not shown)
The “hERG current change (%, negative = inhibition) at 10uM” value of the first is higher: 11.7% for the first, -34.8% for the second.

Going from `CCCNC(=O)c1cc(Cl)c(NC(=O)C2=CSCCO2)cc1OC` to `C=CCNC(=O)Nc1cc(Cl)ccc1OC`, the “hERG current change (%, negative = inhibition) at 10uM” value falls from 16.5% to 7.65%.

Compared with `CCOC(=O)c1ccc(NC(=O)CCCN2C(=O)NC3(CCCC3)C2=O)cc1`, `Cc1ccc(NC(=O)C(c2ccccc2)N2CCN(CC(=O)NC3CC3)CC2)cc1` (stereo not shown) is lower in “hERG current change (%, negative = inhibition) at 10uM” value: -3.62% for the first, -18.1% for the second.

Compared with `COc1ccccc1N1CCN(C(=O)CCCCCn2c(=O)[nH]c3ccsc3c2=O)CC1`, `NC(=O)C1CCN(C(=O)CCCCCn2c(=O)[nH]c3ccsc3c2=O)CC1` is higher in “hERG current change (%, negative = inhibition) at 10uM” value: -24.7% for the first, 0.397% for the second.

Compared with `O=C1CCCC(=O)N1c1ccc(O)cc1`, `O=[N+]([O-])c1ccc(N2CCCC2)c2ncccc12` is higher in “hERG current change (%, negative = inhibition) at 10uM” value: 2.73% for the first, 8.6% for the second.

First: Cc1ccc(C(=O)NCCN2C3=NC[C@@H](Cc4ccccc4)N3C[C@H]2Cc2ccc(O)cc2)cc1Br
Second: Cc1ccc(C(=O)NCCN2C3=NC[C@H](Cc4ccc(O)cc4)N3C[C@H]2Cc2ccc(O)cc2)cc1Br
The “hERG current change (%, negative = inhibition) at 10uM” value of the first is lower: -71.1% for the first, -51.7% for the second.

Going from `C/C=C(\C)C(=O)NCCN1C2=NC[C@H](Cc3ccc(O)cc3)N2C[C@H]1Cc1ccc(O)cc1` to `Cc1ccc(C(=O)NCCN2C3=NC[C@H](C)N3C[C@H]2Cc2ccc(O)cc2)cc1Br`, the “hERG current change (%, negative = inhibition) at 10uM” value falls from 16.5% to -8.85%.

Going from `COc1cc(/C=C2\SC(=O)NC2=O)ccc1Oc1ccc([N+](=O)[O-])cc1[N+](=O)[O-]` to `COc1cc(/C=C/c2cccc[n+]2C)ccc1OCC(=O)Nc1ccccc1C.[I-]`, the “hERG current change (%, negative = inhibition) at 10uM” value falls from 20.2% to 8.13%.

Compared with `Brc1cccc(C=Nc2cccc3ncccc23)c1`, `Cc1cc(N2CCN(c3ccc([N+](=O)[O-])c4cccnc34)CC2)c2ccccc2n1` is lower in “hERG current change (%, negative = inhibition) at 10uM” value: 7.37% for the first, -64.3% for the second.

Compared with `CCOc1cc(C)c(Cl)cc1S(=O)(=O)n1nnc2ccccc21`, `O=[N+]([O-])c1cc(C(F)(F)F)ccc1N1CCN(S(=O)(=O)c2ccc3ccccc3c2)CC1` is higher in “hERG current change (%, negative = inhibition) at 10uM” value: 6.52% for the first, 9.11% for the second.

Compared with `COc1ccc(C(=O)Nc2ccc(Cl)c(Cl)c2)c(OC)n1`, `COc1cccc(OCC(=O)Nc2c3c(nn2-c2ccccc2)CS(=O)(=O)C3)c1` is lower in “hERG current change (%, negative = inhibition) at 10uM” value: 14.1% for the first, -48.5% for the second.

First: Nc1nonc1OCCN1CCN(c2ccc([N+](=O)[O-])c3cccnc23)CC1
Second: O=[N+]([O-])c1ccc(N2CCN(CCO)CC2)c2ncccc12
The “hERG current change (%, negative = inhibition) at 10uM” value of the first is lower: -71.7% for the first, -45.4% for the second.

Going from `Cc1cc(N2CCN(c3ccc(C(F)(F)F)cc3[N+](=O)[O-])CC2)c2ccccc2n1` to `CN1CCN(c2ccc([N+](=O)[O-])c3cccnc23)CC1`, the “hERG current change (%, negative = inhibition) at 10uM” value rises from -88.9% to -41.5%.

Compared with `Cl.O=[N+]([O-])c1ccc(N2CCCNCC2)c2ncccc12`, `O=[N+]([O-])c1ccc(N2CCCCC2)c2ncccc12` is higher in “hERG current change (%, negative = inhibition) at 10uM” value: -64.8% for the first, -23.7% for the second.

Compared with `CC1CN(c2ccc([N+](=O)[O-])c3cccnc23)CC(C)N1` (stereo not shown), `Brc1cccc(-c2nnc3sc(CNC4CCCC4)cn23)c1` is higher in “hERG current change (%, negative = inhibition) at 10uM” value: -33.4% for the first, -16.2% for the second.

Compared with `COc1cc(CNc2nc(C)c([N+](=O)[O-])c(C)c2C#N)cc(OC)c1`, `COc1cc(/C=N/NC(=S)NCCc2ccccc2)cc(OC)c1OC` is lower in “hERG current change (%, negative = inhibition) at 10uM” value: 10.8% for the first, 8.26% for the second.

First: NC(=O)Cn1cc(C(=O)COc2ccccc2)c2ccccc21
Second: CC(C)CCNC(=O)COc1ccc(C(=O)c2ccccc2)cc1
The “hERG current change (%, negative = inhibition) at 10uM” value of the first is higher: -3.45% for the first, -23.8% for the second.

First: C[C@@H]1NC(=O)c2cc([N+](=O)[O-])cc(I)c2NCC[C@@H](C(N)=O)NC(=O)[C@H](CC(N)=O)NC1=O
Second: CCC(=O)N1CCc2cc(Br)cc(S(=O)(=O)NCCN3CCCCC3CC)c21 (stereo not shown)
The “hERG current change (%, negative = inhibition) at 10uM” value of the first is higher: 11.2% for the first, -20.4% for the second.

With `Brc1cccc(-c2nnc3sc(CN4CCCCC4)cn23)c1` the “hERG current change (%, negative = inhibition) at 10uM” value was -11%.
